Data published in publication PMC12820563, “FoxP3 forms a head-to-head dimer in vivo and stabilizes its multimerization on adjacent microsatellites”.
Whole data set: some 16,000 sequences, median “rpm ratio (pull-down/input)” near 0.94, cut for the highest 2% near 1.7. The sample holds the highest values, similar sequences and a random draw of the others, so the mix is not that of the screen.

molecular target: T1, MBP-FoxP1dN (Mus musculus, UniProt P58462 326-579); test: PD-seq (MBP pull-down with sequencing); 20 mM Tris-HCl pH 7.5, 100 mM NaCl, 1.5 mM MgCl2, 0.4 uM protein, 0.1 uM dsDNA library, 30 min, room temperature, amylose pull-down; high values mean tight binding; conditions: protein: recombinant; tags: His6-MBP; chain copies: 2; dsDNA, one strand shown
T1 sequence: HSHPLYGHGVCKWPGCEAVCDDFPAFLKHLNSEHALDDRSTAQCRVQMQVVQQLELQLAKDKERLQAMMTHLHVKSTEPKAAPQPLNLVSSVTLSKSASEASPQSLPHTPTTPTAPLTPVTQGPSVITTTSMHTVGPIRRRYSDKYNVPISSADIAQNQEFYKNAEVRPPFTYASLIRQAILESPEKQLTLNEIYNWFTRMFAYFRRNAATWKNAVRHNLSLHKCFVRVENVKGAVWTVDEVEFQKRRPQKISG
Summary of the method: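 Mouse FoxP3 or FoxP1 fragment lacking the N-terminus, His6-MBP-tagged and expressed in E. coli, was incubated at 0.4 µM with 0.1 µM Klenow-filled degenerate double-stranded DNA library for 30 min at room temperature in Tris pH 7.5 buffer with NaCl and MgCl2. Complexes captured on amylose resin were washed three times and their DNA sequenced on Illumina. Binding is reads-per-million enrichment of pull-down over input, replicates pooled.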

For “GATGATTGTTCTCCCAGCTGATGAATTATGTTTGTCGAGTAAACAAATTTTCCTAATCTTTCTGTTCAAGCGCCATCTAC”, which binding signal is on record?
Its binding signal is 2.67 RPM ratio (pull-down/input).

For “GATGATTGTTCTCCCAGCTGATGAATTGGCCTTCTCGAGTAAACAAATTTTCCTAATCTTTCTGTTCAAGCGCCATCTAC”, which binding signal is on record?
The binding signal was 0.772 RPM ratio (pull-down/input).

“GATGATTGTTCTCCCAGCTGATGAATTGCTGATTTCGAGTAAACAAATTTTCCTAATCTTTCTGTTCAAGCGCCATCTAC” was tested. Which binding signal did it give?
Its binding signal is 1.31 RPM ratio (pull-down/input).

How did the binding signal turn out when “GATGATTGTTCTCCCAGCTGATGAATTGCACACATCGAGTAAACAAATTTTCCTAATCTTTCTGTTCAAGCGCCATCTAC” was run?
The binding signal was 1.31 RPM ratio (pull-down/input).

For “GATGATTGTTCTCCCAGCTGATGAATTATTTATGTCGAGTAAACAAATTTTCCTAATCTTTCTGTTCAAGCGCCATCTAC”, which binding signal is on record?
Its binding signal is 1.83 RPM ratio (pull-down/input).

How did the binding signal turn out when “GATGATTGTTCTCCCAGCTGATGAATTTATTCTATCGAGTAAACAAATTTTCCTAATCTTTCTGTTCAAGCGCCATCTAC” was run?
The binding signal was 1.16 RPM ratio (pull-down/input).

“GATGATTGTTCTCCCAGCTGATGAATTGATGTTTTCGAGTAAACAAATTTTCCTAATCTTTCTGTTCAAGCGCCATCTAC” was tested. Which binding signal did it give?
Its binding signal is 2.82 RPM ratio (pull-down/input).

For “GATGATTGTTCTCCCAGCTGATGAATTCATGTAATCGAGTAAACAAATTTTCCTAATCTTTCTGTTCAAGCGCCATCTAC”, which binding signal is on record?
Its binding signal is 1.5 RPM ratio (pull-down/input).

“GATGATTGTTCTCCCAGCTGATGAATTGAACGTTTCGAGTAAACAAATTTTCCTAATCTTTCTGTTCAAGCGCCATCTAC” was tested. Which binding signal did it give?
Its binding signal is 0.869 RPM ratio (pull-down/input).

“GATGATTGTTCTCCCAGCTGATGAATTGATTTGATCGAGTAAACAAATTTTCCTAATCTTTCTGTTCAAGCGCCATCTAC” was tested. Which binding signal did it give?
Its binding signal is 1.07 RPM ratio (pull-down/input).

Which binding signal does the source give for “GATGATTGTTCTCCCAGCTGATGAATTACTGTTGTCGAGTAAACAAATTTTCCTAATCTTTCTGTTCAAGCGCCATCTAC” here?
Its binding signal is 2.55 RPM ratio (pull-down/input).

Which binding signal does the source give for “GATGATTGTTCTCCCAGCTGATGAATTACGATTGTCGAGTAAACAAATTTTCCTAATCTTTCTGTTCAAGCGCCATCTAC” here?
Its binding signal is 1.16 RPM ratio (pull-down/input).

Which binding signal does the source give for “GATGATTGTTCTCCCAGCTGATGAATTCAAGATCTCGAGTAAACAAATTTTCCTAATCTTTCTGTTCAAGCGCCATCTAC” here?
The binding signal was 0.814 RPM ratio (pull-down/input).

“GATGATTGTTCTCCCAGCTGATGAATTGACCATGTCGAGTAAACAAATTTTCCTAATCTTTCTGTTCAAGCGCCATCTAC” was tested. Which binding signal did it give?
The binding signal was 0.875 RPM ratio (pull-down/input).

“GATGATTGTTCTCCCAGCTGATGAATTACACAGATCGAGTAAACAAATTTTCCTAATCTTTCTGTTCAAGCGCCATCTAC” was tested. Which binding signal did it give?
Its binding signal is 1.18 RPM ratio (pull-down/input).

How did the binding signal turn out when “GATGATTGTTCTCCCAGCTGATGAATTCGATCTATCGAGTAAACAAATTTTCCTAATCTTTCTGTTCAAGCGCCATCTAC” was run?
The binding signal was 0.885 RPM ratio (pull-down/input).

How did the binding signal turn out when “GATGATTGTTCTCCCAGCTGATGAATTAATGTAATCGAGTAAACAAATTTTCCTAATCTTTCTGTTCAAGCGCCATCTAC” was run?
Its binding signal is 1.68 RPM ratio (pull-down/input).

Which binding signal does the source give for “GATGATTGTTCTCCCAGCTGATGAATTTTGTGTGTCGAGTAAACAAATTTTCCTAATCTTTCTGTTCAAGCGCCATCTAC” here?
Its binding signal is 1.48 RPM ratio (pull-down/input).

For “GATGATTGTTCTCCCAGCTGATGAATTTGTGTACTCGAGTAAACAAATTTTCCTAATCTTTCTGTTCAAGCGCCATCTAC”, which binding signal is on record?
Its binding signal is 2.09 RPM ratio (pull-down/input).

Which binding signal does the source give for “GATGATTGTTCTCCCAGCTGATGAATTATTTTACTCGAGTAAACAAATTTTCCTAATCTTTCTGTTCAAGCGCCATCTAC” here?
Its binding signal is 1.2 RPM ratio (pull-down/input).

“GATGATTGTTCTCCCAGCTGATGAATTTGCCACCTCGAGTAAACAAATTTTCCTAATCTTTCTGTTCAAGCGCCATCTAC” was tested. Which binding signal did it give?
The binding signal was 0.982 RPM ratio (pull-down/input).

For “GATGATTGTTCTCCCAGCTGATGAATTGTGTACATCGAGTAAACAAATTTTCCTAATCTTTCTGTTCAAGCGCCATCTAC”, which binding signal is on record?
The binding signal was 2 RPM ratio (pull-down/input).

Which binding signal does the source give for “GATGATTGTTCTCCCAGCTGATGAATTCTCTCTTTCGAGTAAACAAATTTTCCTAATCTTTCTGTTCAAGCGCCATCTAC” here?
Its binding signal is 0.917 RPM ratio (pull-down/input).

“GATGATTGTTCTCCCAGCTGATGAATTGTCTCCATCGAGTAAACAAATTTTCCTAATCTTTCTGTTCAAGCGCCATCTAC” was tested. Which binding signal did it give?
Its binding signal is 1.11 RPM ratio (pull-down/input).

How did the binding signal turn out when “GATGATTGTTCTCCCAGCTGATGAATTATTAGATTCGAGTAAACAAATTTTCCTAATCTTTCTGTTCAAGCGCCATCTAC” was run?
Its binding signal is 1.08 RPM ratio (pull-down/input).

“GATGATTGTTCTCCCAGCTGATGAATTATTATTGTCGAGTAAACAAATTTTCCTAATCTTTCTGTTCAAGCGCCATCTAC” was tested. Which binding signal did it give?
Its binding signal is 3.2 RPM ratio (pull-down/input).

For “GATGATTGTTCTCCCAGCTGATGAATTGACGCTTTCGAGTAAACAAATTTTCCTAATCTTTCTGTTCAAGCGCCATCTAC”, which binding signal is on record?
Its binding signal is 1.33 RPM ratio (pull-down/input).

How did the binding signal turn out when “GATGATTGTTCTCCCAGCTGATGAATTGTATTACTCGAGTAAACAAATTTTCCTAATCTTTCTGTTCAAGCGCCATCTAC” was run?
The binding signal was 1.24 RPM ratio (pull-down/input).

For “GATGATTGTTCTCCCAGCTGATGAATTTGGCTATTCGAGTAAACAAATTTTCCTAATCTTTCTGTTCAAGCGCCATCTAC”, which binding signal is on record?
Its binding signal is 0.942 RPM ratio (pull-down/input).

Which binding signal does the source give for “GATGATTGTTCTCCCAGCTGATGAATTAAACAGATCGAGTAAACAAATTTTCCTAATCTTTCTGTTCAAGCGCCATCTAC” here?
Its binding signal is 1.27 RPM ratio (pull-down/input).

With “GATGATTGTTCTCCCAGCTGATGAATTATCCGATTCGAGTAAACAAATTTTCCTAATCTTTCTGTTCAAGCGCCATCTAC” as the sequence, how does the binding signal read?
Its binding signal is 0.95 RPM ratio (pull-down/input).

Which binding signal does the source give for “GATGATTGTTCTCCCAGCTGATGAATTTGTTGTTTCGAGTAAACAAATTTTCCTAATCTTTCTGTTCAAGCGCCATCTAC” here?
Its binding signal is 2.54 RPM ratio (pull-down/input).

How did the binding signal turn out when “GATGATTGTTCTCCCAGCTGATGAATTCTTGTTATCGAGTAAACAAATTTTCCTAATCTTTCTGTTCAAGCGCCATCTAC” was run?
The binding signal was 2.09 RPM ratio (pull-down/input).

“GATGATTGTTCTCCCAGCTGATGAATTTTTTATGTCGAGTAAACAAATTTTCCTAATCTTTCTGTTCAAGCGCCATCTAC” was tested. Which binding signal did it give?
Its binding signal is 1.04 RPM ratio (pull-down/input).

How did the binding signal turn out when “GATGATTGTTCTCCCAGCTGATGAATTGTGCCTGTCGAGTAAACAAATTTTCCTAATCTTTCTGTTCAAGCGCCATCTAC” was run?
The binding signal was 0.964 RPM ratio (pull-down/input).
